Kir21 block: Kir2.1 (mouse) channel inhibition | P35561 | hit rate 0.85% among 310,000 | B-score at 10 µM | HEK293-Kir2.1, FluxOR thallium flux fluorescence; hits give low values;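 active means fluorescence ratio B-score at or below minus 3 SD of library scores, with starting-brightness B-score within 2 SD, cut at about -4.2 in these data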;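 further: channel flux triggered by added potassium and thallium sulfate stimulus; B-score of peak minus minimum fluorescence over baseline after thallium stimulus; more negative B-score means stronger Kir2.1 block with less thallium influx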
Target sequence (P35561 whole entry, looked up): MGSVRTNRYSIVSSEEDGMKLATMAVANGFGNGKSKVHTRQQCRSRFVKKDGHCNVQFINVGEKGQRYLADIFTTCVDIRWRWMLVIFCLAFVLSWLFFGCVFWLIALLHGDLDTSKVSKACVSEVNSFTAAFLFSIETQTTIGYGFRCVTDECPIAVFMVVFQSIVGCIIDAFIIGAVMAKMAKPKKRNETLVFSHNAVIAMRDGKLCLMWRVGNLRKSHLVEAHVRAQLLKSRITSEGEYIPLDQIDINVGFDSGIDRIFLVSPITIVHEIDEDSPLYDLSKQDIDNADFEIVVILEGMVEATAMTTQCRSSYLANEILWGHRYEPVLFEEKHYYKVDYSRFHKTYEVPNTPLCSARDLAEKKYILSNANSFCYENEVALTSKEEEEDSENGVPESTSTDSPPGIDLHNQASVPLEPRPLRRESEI
Rce1 inhib: inhibitors of yeast Ras-converting enzyme. calls only. yeast membranes, quenched prenylated peptide cleavage fluorescence. hit rate 0.27% among 290,000;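 active means fall in fluorescence gain of 50% or more versus controls, with final raw signal at or below 3038400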;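 further: plate controls were neutral control wells for no effect and wells lacking membranes for full effect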
FID counter: fluorescent intercalator displacement, NS3 helicase counter-screen. hit rate 0.17% among 290,000. DNA fluorescent intercalator displacement, fluorescence. inhibition, % at 7.9 µM; in the data active means inhibition above about 37%;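 further: 0% = vehicle and 100% = reference compound; higher means more ethidium bromide displaced from hairpin DNA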
M18AAP inhibitor: PfM18AAP enzyme inhibition | recombinant PfM18AAP, H-Glu-NHMec fluorogenic cleavage | inhibition, % at 7.35 µM | hit rate 1.2% among 290,000;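 active means inhibition above the campaign mean inhibition over all tested compounds plus 3 SD, cut at about 28% in these data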;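 further: 0% = plate median of test compound wells and 100% = 2 mM ZnCl2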
An asterisk follows results filed as active. Sampled rows, rich in hits. Any-hit rate of the full collection: about 2.3%.

Cc1cc(Cl)cc(C)c1OCCOCCNCc1ccccc1 was read as Kir21 block -12*, Rce1 inhib inactive, FID counter 28 and M18AAP inhibitor 5.
For COc1cc(C(=O)NCc2nnc(SCC(=O)Nc3cc(C)on3)o2)cc(OC)c1OC the results were Kir21 block 1, Rce1 inhib inactive, FID counter -11 and M18AAP inhibitor 24.
For O=C(Nc1cccc(-c2nc3ccccc3[nH]2)c1)c1ccccn1 the results were Kir21 block 1.8, Rce1 inhib inactive, FID counter -9 and M18AAP inhibitor 31*.
For FC(F)(F)c1ccc(/C=N/n2c(C3CCCCC3)n[nH]c2=S)cc1 the results were Kir21 block -0.09, Rce1 inhib inactive, FID counter -22 and M18AAP inhibitor 1.
For COc1ccc(-c2nc3ncccc3o2)cc1NC(=O)c1ccco1 the results were Kir21 block 0.12, Rce1 inhib active, FID counter -31 and M18AAP inhibitor 6.
`CCN(CC)c1nc2ccccc2nc1-n1nc(C)cc1C` gave Kir21 block -4.3*, Rce1 inhib inactive, FID counter -8 and M18AAP inhibitor -2.
Screening CCn1c(-c2cccs2)nc2ccccc21 returned Kir21 block 0.37, Rce1 inhib active, FID counter -4 and M18AAP inhibitor -15.
Cc1cc(C)c(Nc2cc(S(=O)(=O)O)c(N)c3c2C(=O)c2ccccc2C3=O)c(C)c1 was read as FID counter 44* and M18AAP inhibitor 4.
CCN(CCCNC(=O)C1CCN(S(=O)(=O)CC)CC1)c1cccc(C)c1 was read as Kir21 block -0.63, FID counter -9 and M18AAP inhibitor 4.
For Nc1ccc(C(=O)OCC(=O)N2c3ccccc3Sc3ccccc32)cc1[N+](=O)[O-] the results were FID counter 4 and M18AAP inhibitor -4.
For Cc1cc(-c2ccccc2)n2nc(C)c(C#N)c2n1 the results were Kir21 block 1.2, Rce1 inhib active, FID counter -2 and M18AAP inhibitor 1.
Screening Cc1cccc(-c2nnc(SCc3ccc(C#N)cc3)n2Cc2ccco2)c1 returned Kir21 block -5.3*, Rce1 inhib active, FID counter -30 and M18AAP inhibitor 1.
Cn1c(Cc2ccc(Cl)cc2)nnc1SCC(=O)NC1CC1 was read as Kir21 block 1.4, Rce1 inhib inactive, FID counter -6 and M18AAP inhibitor 5.
For CCCCN(C(=O)c1ccc2c(c1)OCO2)c1ccccc1 the results were Kir21 block -5.4*, Rce1 inhib inactive, FID counter -23 and M18AAP inhibitor -3.
`Cc1ncc(S(=O)(=O)c2ccc(Cl)cc2)c(-c2ccccc2)n1` gave Kir21 block -4.8*, Rce1 inhib inactive, FID counter -6 and M18AAP inhibitor 6.
Cc1ccc(C(=O)Nc2cccnc2Oc2ccc(Cl)cc2)cc1 was read as Kir21 block -1.4, Rce1 inhib inactive, FID counter -29 and M18AAP inhibitor -16.
Screening Cc1ccc(C(C2=C(O)CC(C)(C)CC2=O)C2C(=O)CC(C)(C)CC2=O)s1 (configuration not stated) returned Kir21 block -0.03, Rce1 inhib inactive, FID counter -7 and M18AAP inhibitor 11.
Screening CCN1/C(=C/c2ccc3cc(C)ccc3[n+]2CC)Sc2ccccc21 returned Kir21 block -15, Rce1 inhib inactive, FID counter 0 and M18AAP inhibitor 49*.
For Cc1ccc(-c2nn(-c3ccccc3)cc2CSC(=N)N)cc1 the results were Kir21 block -5.8*, Rce1 inhib inactive, FID counter 24 and M18AAP inhibitor 7.
Screening Cc1ccc(C(C[N+](=O)[O-])c2c(C)[nH]n(-c3ccccc3)c2=O)cc1 (configuration not stated) returned Kir21 block -12*, Rce1 inhib inactive, FID counter -1 and M18AAP inhibitor 25.
Screening Cc1cc(SCC(=O)N/N=C/c2ccc(O)cc2O)nc2ccccc12 returned Kir21 block -2.5, Rce1 inhib inactive, FID counter -24 and M18AAP inhibitor 10.
Screening O=C(Cc1cc2ccccc2o1)NCc1ccc(F)cc1 returned Kir21 block 0.58, Rce1 inhib inactive, FID counter -7 and M18AAP inhibitor -2.
O=C(CN1C(=O)/C(=C\c2cccc(Cl)c2)Sc2ccccc21)NCCCN1CCOCC1 was read as Kir21 block -0.5, Rce1 inhib inactive, FID counter 43* and M18AAP inhibitor -13.
For NN(Cc1ccccc1)C(=S)Nc1ccc(Cl)c(Cl)c1 the results were Kir21 block -1.4, Rce1 inhib inactive, FID counter 3 and M18AAP inhibitor 30*.
`Cc1ccc(OCC(=O)Nc2ccccc2N2CCOCC2)c(C)c1` gave Kir21 block -8.9*, Rce1 inhib inactive, FID counter -22 and M18AAP inhibitor 1.
For S=C(Nc1ccccc1)N1CCC(Cc2ccccc2)CC1 the results were Kir21 block 0.81, Rce1 inhib inactive, FID counter -8 and M18AAP inhibitor -2.
Cc1ccc(NC(=O)CSc2nc(=O)n(CCCN3CCOCC3)c3c2CCCC3)cc1 was read as Kir21 block -0.63 and Rce1 inhib inactive.
For CC(C)Cc1nc2ccccc2n1CCc1ccccc1 the results were Kir21 block -6.5*, FID counter 0 and M18AAP inhibitor 0.
`CN(C)/C=N/c1nc2nccc(-c3ccc(F)cc3)n2n1` gave Kir21 block -1.5, Rce1 inhib active, FID counter -4 and M18AAP inhibitor -2.
For COCCNC(=O)/C(C#N)=C/c1ccc(OC(=O)c2cccs2)c(OC)c1 the results were Kir21 block -6*, Rce1 inhib inactive, FID counter 0 and M18AAP inhibitor -7.
For Cc1ccc(N(CC(=O)NC2CCCCC2)C(=O)Cn2nnc(-c3ccc(C)o3)n2)cc1 the results were Kir21 block -0.79, Rce1 inhib inactive, FID counter -50 and M18AAP inhibitor 0.
CC(C)c1cccc(C(C)C)c1OCCCCCN1CCOCC1 was read as Kir21 block -5.1*.
Screening O=c1oc2ccccc2n1Cc1cccc(C(F)(F)F)c1 returned Kir21 block -0.22 and Rce1 inhib inactive.
`Cc1ccc(CN2CCN(/N=C/c3ccc(C(=O)O)cc3)CC2)cc1` gave Kir21 block 1.5, Rce1 inhib inactive, FID counter -6 and M18AAP inhibitor 3.
`O=C1NC(c2cccs2)Nc2sc3c(c21)CCCC3` (configuration not stated) gave Kir21 block -0.08, Rce1 inhib inactive, FID counter 2 and M18AAP inhibitor 13.
`CC(C)(C)c1ccc2c(c1)N(CC(=O)N1CCCC1)C(=O)CO2` gave Kir21 block 0.45, Rce1 inhib inactive, FID counter -8 and M18AAP inhibitor -3.
Screening C/C(CC(=O)Nc1ccc(N(C)C)cc1)=N\NC(=O)c1ccc([N+](=O)[O-])cc1 returned Kir21 block -0.18, Rce1 inhib inactive, FID counter -6 and M18AAP inhibitor 13.
CC(OCC(O)CN(C)CCOc1ccccc1)c1ccc(Cl)cc1 (configuration not stated) was read as Kir21 block -5*, Rce1 inhib inactive, FID counter 29 and M18AAP inhibitor -2.

From PubChem BioAssay
